Laboratory results taken from PubChem BioAssay (Tox21).
Records with an inconclusive call do not appear. Unmarked numbers belong to inactive results. Active and inactive are the calls of the source. Calls follow the shape of the dose curve; as a rule, active = well fitted cell-killing curve with a large enough effect in the repeat runs; inconclusive = weak or mixed curves, or effect the other way; inactive = flat fitted curve, though single readings scatter.

experiment: qHTS RealTime-Glo MT Cell Viability Assay in HEK293 cells - 0 hour (AID 1224880); settings: RealTime-Glo luminescence; series mostly up to 76.8 µM; activity change, negative = cytotoxicity: at the top concentration; also: top concentration of the series differs between compounds; nearly all actives have a fitted effect of over 45% in size
Method in brief: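 Measured as luminescence from the same continuously cultured HEK293 wells at successive time points (0, 8, 16, 24, 32, 40 h) after compound addition. Reagent present from seeding; dosing at 5 h; incubation 37 C.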
% is scaled to controls: 0 for no effect and ±100 for the full control effect.

First: CCCCCl
Second: CCCCCCCCCCCCN(C)C
The “activity change, negative = cytotoxicity” value of the first is lower: -4.32% for the first, -0.388% for the second.

First: O=C(Cc1ccccc1)OCCc1ccccc1
Second: O=S(=O)(c1ccccc1)c1ccccc1
The “activity change, negative = cytotoxicity” value of the first is lower: -5.68% for the first, -2.62% for the second.

Going from N#CC(C#N)=C(C#N)C#N to CCNC(=O)NC(=O)/C(C#N)=N/OC, the “activity change, negative = cytotoxicity” value rises from -1.24% to -0.812%.

Compared with CN1CC[C@]23c4c5ccc(O)c4O[C@H]2[C@@H](O)C=C[C@H]3[C@H]1C5, C=CCc1ccccc1O is lower in “activity change, negative = cytotoxicity” value: -0.989% for the first, -4.66% for the second.

First: CCOP(=S)(S)OCC
Second: CCOP(=S)(OCC)Oc1ccc(S(C)=O)cc1 (stereo not drawn)
The “activity change, negative = cytotoxicity” value of the first is lower: -12.5% for the first, -3.63% for the second.

Going from CC(C)(C)OOC(C)(C)CCC(C)(C)OOC(C)(C)C to CCCSP(=S)(OCC)Oc1ccc(SC)cc1 (stereo not drawn), the “activity change, negative = cytotoxicity” value falls from 0.538% to 0.494%.

Going from COc1cc(CC(C)N)c(OC)cc1Br (stereo not drawn) to COc1cc(C[C@@H](C)N)c(OC)cc1Br, the “activity change, negative = cytotoxicity” value falls from 29.5% to 12.1%.

Compared with C=CCOCC1CO1 (stereo not drawn), C=C(C)C(=O)OCCCCOC(=O)C(=C)C is higher in “activity change, negative = cytotoxicity” value: -1.35% for the first, 1.69% for the second.

Compared with C=C(Cl)Cl, ClCc1ccccc1Cl is lower in “activity change, negative = cytotoxicity” value: 2.84% for the first, 1.38% for the second.

Compared with NNCCO, CCC[N+](CCC)(CCC)CCC is higher in “activity change, negative = cytotoxicity” value: -8.52% for the first, 8.75% for the second.

Going from O=C(N[C@H]1CN2CCC1CC2)c1ccc2c(c1)OCCO2 to O=C=NC1CCCCC1, the “activity change, negative = cytotoxicity” value rises from -1.79% to 9.58%.

Going from N#CC1(N=NC2(C#N)CCCCC2)CCCCC1 to CC1(C)CC(=O)CC(C)(C)N1[O], the “activity change, negative = cytotoxicity” value rises from -0.0734% to 8.93%.

Compared with CC(C)CCCCCCCOC(=O)c1ccccc1C(=O)OCCCCCCCC(C)C, C1CS1 is lower in “activity change, negative = cytotoxicity” value: 2.78% for the first, -0.433% for the second.

Compared with CC(C)(C)NCC(O)c1cc(Cl)c(N)c(C(F)(F)F)c1 (stereo not drawn), CC(C)(C)NCC(O)c1ccccc1Cl (stereo not drawn) is higher in “activity change, negative = cytotoxicity” value: 7.41% [at 35.3 µM] for the first, 8.99% [at 35.3 µM] for the second.

Compared with O=C(O)c1ccc(=O)[nH]c1, CCOC(C(=O)OCCN(C)C)(c1ccccc1)c1ccccc1 is higher in “activity change, negative = cytotoxicity” value: 16.1% [at 35.3 µM] for the first, 16.9% [at 35.3 µM] for the second.

In the case of O=C(O)COc1cc(Cl)c(Cl)cc1Cl, the outcome is reported as “inactive”.
With CCCC(C)(COC(N)=O)COC(=O)NC(C)C (stereo not drawn) the outcome was “inactive”.
In the case of Clc1ccc(Cl)c(Cl)c1, the outcome is reported as “inactive”.
With Nc1ccccc1C(=O)OCCc1ccccc1 the outcome was “inactive”.
With c1ccc2c(c1)sc1ccccc12 the outcome was “inactive”.
In the case of Nc1cc(Cl)cc(C(=O)O)c1Cl, the outcome is reported as “inactive”.

With Nc1c(Br)cc(Br)c2c1C(=O)c1ccccc1C2=O the activity change, negative = cytotoxicity was -4.62% [at 15.8 µM].

With C[C@H]1[C@@H]2Cc3ccc(O)cc3[C@@]1(C)CCN2C the “activity change, negative = cytotoxicity” value was 0.257% [at 200 µM].
